Among the data in PubChem BioAssay are growth inhibition and outcome values, retold here.

For some of these results: Measured potencies and affinities stand elsewhere. Activity calls are given as the source filed them. Unless noted, the limit is not given here; nearly all actives have IC50 up to about 0.98 µM.

Chain of Calcium-dependent protein kinase 1 (Plasmodium falciparum (isolate 3D7)) (P62344 whole entry, looked up): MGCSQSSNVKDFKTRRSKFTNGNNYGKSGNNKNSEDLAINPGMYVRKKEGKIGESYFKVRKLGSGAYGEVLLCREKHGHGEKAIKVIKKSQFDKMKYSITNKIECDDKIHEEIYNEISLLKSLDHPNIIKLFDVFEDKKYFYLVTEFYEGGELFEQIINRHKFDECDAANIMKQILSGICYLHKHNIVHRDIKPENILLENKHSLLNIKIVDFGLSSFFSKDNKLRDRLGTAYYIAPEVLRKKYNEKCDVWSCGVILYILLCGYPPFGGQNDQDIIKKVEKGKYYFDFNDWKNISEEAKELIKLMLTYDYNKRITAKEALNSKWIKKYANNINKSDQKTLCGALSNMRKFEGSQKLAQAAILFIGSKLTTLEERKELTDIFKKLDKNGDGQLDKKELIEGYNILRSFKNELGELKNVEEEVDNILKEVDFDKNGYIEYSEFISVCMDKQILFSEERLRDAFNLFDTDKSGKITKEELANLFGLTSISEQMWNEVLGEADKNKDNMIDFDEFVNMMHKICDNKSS

Tested on in the first assay: not listed separately
As to the kind of experiment: inhibition of 3D7 malaria parasite growth – strain 3D7 (AID 2306; call rule not given here;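 also: 0% = DMSO wells and 100% = chloroquine plus artemisinin control wells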). The note with it: P. falciparum 3D7 erythrocytic growth, LDH absorbance, 72 h; at 2 µM; active compounds read high.
On to `Nc1ccc(-c2ccc3ccnc(N)c3c2)cc1`, for which the growth inhibition is 102% (active).
On the same count and under the same terms, the value for `Cn1cnc2c(SCc3ccccc3OCc3ccccc3)ncnc21` was 86% (active); that for `O=C(Nc1ccc2c(c1)CCN2C1CCN(Cc2csc3ccccc23)C1)c1ccco1` (configuration not stated) was 95% (active); that for `COc1ccc2cc(-c3nc(-c4c(Cl)cccc4Cl)[nH]c3-c3ccnc(NCCCN4CCCCC4C)c3)ccc2c1` (configuration not stated) was 94% (active).
The same measure, in the same setting: under `COc1cc(Cc2cnc(N)nc2N)cc(CC(C)O)c1O` (configuration not stated) stands 93% (active); under `COc1ccc(N2CCN(CCCCNC(=O)c3ccc(NC(=O)c4cc(C(F)(F)F)cc(C(F)(F)F)c4)cc3)CC2)c(OC)c1`, 100% (active); under `Cc1ccc(C(=O)Nc2cccc(CN3CCCN(Cc4ccc(O)cc4)CC3)c2)cc1`, 88% (active).
Regarding `O=C(Nc1cccc(-c2cccc(-c3nc4ccc(C(F)(F)F)cc4[nH]3)c2)c1)c1csnn1`, the growth inhibition is 99% (active).
The same measure, in the same setting: under `Cc1ccc(OCCCCON2C(N)=NC(N)=NC2(C)C)cc1C` stands 94% (active); under `CCOc1cc(NCCCNc2ncc([N+](=O)[O-])cc2C)nc2ccccc12`, 84% (active); under `N#Cc1cccc(C(=O)Nc2cccc(-c3ccc(CN4CCCC4)cc3)c2)c1`, 98% (active).
The same measure, in the same setting: the value for `O=C(O)c1ccc(NC(=O)C2CC(=O)N(Cc3ccc(Cl)cc3)C(=Nc3ccc(Cl)cc3)S2)cc1` (configuration not stated) was 99% (active); that for `CN1CCN(c2cc(-c3ccncc3)nc(-c3cccnc3)n2)CC1` was 101% (active).
On the same count and under the same terms, under `COC(=O)c1cccc(CNCc2cccc(-c3cccc(-c4nc5ccc(C(F)(F)F)cc5[nH]4)c3)c2)c1` stands 102% (active); under `O=C(Nc1cc(Cl)cc(Cl)c1)Nc1ccccc1C(=O)NC1CCCCC1`, 101% (active); under `COCCN1CCN(Cc2ccc(-c3ccc(-c4nc5ccc(F)cc5[nH]4)cc3)cc2)CC1`, 101% (active).
For `Cc1noc(-c2ccc3c(c2)CCN(CCC2CCC(NC(=O)/C=C/c4ccc(F)cc4)CC2)CC3)n1` (configuration not stated), the growth inhibition was 91% (active).
As for `O=S(=O)(NCCN1CCCC1)c1ccc(-c2cccc(CNCCc3cccs3)c2)s1`, the growth inhibition is 99% (active).
The same measure, in the same setting: under `CCSc1ccccc1CON1C(N)=NC(N)=NC1(C)C` stands 96% (active); under `Cc1cccc2[nH]c(-c3cccc(-c4ccc(CN5CCN(CCO)CC5)cc4)c3)nc12`, 101% (active).
The same measure, in the same setting: under `Cn1cnc(CCNC(=O)c2cccc(-c3csc(-c4nc5ccccc5[nH]4)c3)c2)c1` stands 101% (active); under `CC(C)(C)c1ccc(O)c(CNC2CCCCC2)c1`, 100% (active); under `O=[N+]([O-])c1ccc(CNCCCCCCNCc2ccc([N+](=O)[O-])c3ccccc23)c2ccccc12`, 102% (active).
As for `CN(C)Cc1ccc2cc(NC(=O)c3ccc(-c4ccc(Cl)cc4)cc3)ccc2n1`, the growth inhibition is 86% (active).
For `CCN(CC)C(=O)C1CCN(C(C(=O)N2CCN(CC(=O)N3CCCC3)CC2)c2cc3ccccc3o2)CC1` (configuration not stated), the growth inhibition is 98% (active).
The same measure, in the same setting: under `N#Cc1ccc(Sc2nnc(-c3ccccc3Cl)n2CC2CCCCC2)cc1[N+](=O)[O-]` stands 85% (active); under `Oc1c(C(Nc2ccccn2)c2ccco2)cc(Cl)c2cccnc12` (configuration not stated), 87% (active).

The next assay has as its target Calcium-dependent protein kinase 1 (Plasmodium falciparum (isolate 3D7)) (UniProt P62344). Put plainly: PfCDPK1 kinase inhibitors, biochemical, TCAMS library (AID 1159585).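 Also: inhibitors leave more ATP so luminescence rises with inhibition.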 As to conditions: recombinant PfCDPK1, Kinase-Glo ATP depletion luminescence. For orientation: Kinase-Glo measures the ATP left after a reaction by luminescence.
As for `Cc1ccc2[nH]c3c(c2c1)CC(C(=O)NCCC(C)C)NC31CCN(Cc2ccccc2)CC1` (configuration not stated), the result was inactive.
The same measure, in the same setting: under `COc1ccc2nccc([C@@H](O)CN3CCC(NCc4cc5sccc5nc4C(F)(F)F)CC3)c2c1` stands “inactive”.
The same measure, in the same setting: under `Cc1cc(C2CCN(CCCCNC(=O)c3ccc(-c4ccc(C(F)(F)F)cc4)cc3)CC2)c(C)cc1OCCOC1CCCCO1` (configuration not stated) stands “inactive”; under `FC(F)(F)CNc1nc(Nc2ccc3ncccc3c2)nc2[nH]ccc12`, “inactive”.
The same measure, in the same setting: the value for `CCS[C@@H]1O[C@H](COC(=O)c2ccccc2)[C@H](OC(=O)c2ccccc2)[C@H](OC(=O)c2ccccc2)[C@H]1OC(=O)c1ccccc1` was “inactive”; that for `COc1ccc(S(=O)(=O)Nc2cc(C)cc(Br)c2OC)cc1N1CCN(C(=O)C(Cl)(Cl)Cl)CC1` was “inactive”.
For `COc1ccc(NC(=O)c2ccc(OCCCCCCCOc3ccc(C(=O)Nc4ccc(OC)c(N5CCN(C)CC5)c4)cc3)cc2)cc1N1CCN(C)CC1`, the outcome was inactive.
Same read-out and setting: under `CCOC(=O)C(C#N)NC(=O)C=Cc1ccccc1` (configuration not stated) stands “inactive”.
Same read-out and setting: under `CCC(=O)Nc1cc(=O)[nH]c2nc(-c3ccc(Cl)cc3)nn12` stands “inactive”.
In the case of `COc1cccc(C2(c3cccc(OC)c3)N=C(N)N(CCCc3ccccc3)C2=O)c1`, the result was inactive.
Still for that read-out and setting: under `COc1ccc(CCN(C)CCCN2CCC(NC(=O)c3cccc4c(=O)c5ccccc5sc34)CC2)cc1OC` stands “inactive”.
On the same count and under the same terms, the value for `Oc1cccc(Nc2ccnc3cc(-c4cc5ccccc5o4)ccc23)c1` was “inactive”.
Same read-out and setting: the value for `Cc1cccc2[nH]c(-c3cccc(-c4ccc(NC(=O)CN5CCN(C)CC5)cc4)c3)nc12` was “inactive”.
Consider `Nc1ccc(-c2ccc3ccnc(N)c3c2)cc1`, for which the result was inactive.
With `Cn1cnc2c(SCc3ccccc3OCc3ccccc3)ncnc21`, the result was inactive.
Turning to `O=C(Nc1ccc2c(c1)CCN2C1CCN(Cc2csc3ccccc23)C1)c1ccco1` (configuration not stated), the outcome was inactive.
On the same count and under the same terms, the value for `COc1ccc2cc(-c3nc(-c4c(Cl)cccc4Cl)[nH]c3-c3ccnc(NCCCN4CCCCC4C)c3)ccc2c1` (configuration not stated) was “inactive”; that for `COc1cc(Cc2cnc(N)nc2N)cc(CC(C)O)c1O` (configuration not stated) was “inactive”.
In the case of `COc1ccc(N2CCN(CCCCNC(=O)c3ccc(NC(=O)c4cc(C(F)(F)F)cc(C(F)(F)F)c4)cc3)CC2)c(OC)c1`, the outcome was inactive.
On the same count and under the same terms, the value for `Cc1ccc(C(=O)Nc2cccc(CN3CCCN(Cc4ccc(O)cc4)CC3)c2)cc1` was “inactive”; that for `O=C(Nc1cccc(-c2cccc(-c3nc4ccc(C(F)(F)F)cc4[nH]3)c2)c1)c1csnn1` was “inactive”; that for `Cc1ccc(OCCCCON2C(N)=NC(N)=NC2(C)C)cc1C` was “inactive”.
On the same count and under the same terms, under `CCOc1cc(NCCCNc2ncc([N+](=O)[O-])cc2C)nc2ccccc12` stands “inactive”; under `N#Cc1cccc(C(=O)Nc2cccc(-c3ccc(CN4CCCC4)cc3)c2)c1`, “inactive”.
Same read-out and setting: the value for `O=C(O)c1ccc(NC(=O)C2CC(=O)N(Cc3ccc(Cl)cc3)C(=Nc3ccc(Cl)cc3)S2)cc1` (configuration not stated) was “inactive”; that for `CN1CCN(c2cc(-c3ccncc3)nc(-c3cccnc3)n2)CC1` was “inactive”; that for `COC(=O)c1cccc(CNCc2cccc(-c3cccc(-c4nc5ccc(C(F)(F)F)cc5[nH]4)c3)c2)c1` was “inactive”.
For the molecule `O=C(Nc1cc(Cl)cc(Cl)c1)Nc1ccccc1C(=O)NC1CCCCC1`, the result was inactive.
Consider `COCCN1CCN(Cc2ccc(-c3ccc(-c4nc5ccc(F)cc5[nH]4)cc3)cc2)CC1`, for which the result was inactive.
The same measure, in the same setting: the value for `Cc1noc(-c2ccc3c(c2)CCN(CCC2CCC(NC(=O)/C=C/c4ccc(F)cc4)CC2)CC3)n1` (configuration not stated) was “inactive”; that for `O=S(=O)(NCCN1CCCC1)c1ccc(-c2cccc(CNCCc3cccs3)c2)s1` was “inactive”; that for `CCSc1ccccc1CON1C(N)=NC(N)=NC1(C)C` was “inactive”.
Still for that read-out and setting: under `Cc1cccc2[nH]c(-c3cccc(-c4ccc(CN5CCN(CCO)CC5)cc4)c3)nc12` stands “inactive”; under `Cn1cnc(CCNC(=O)c2cccc(-c3csc(-c4nc5ccccc5[nH]4)c3)c2)c1`, “inactive”; under `CC(C)(C)c1ccc(O)c(CNC2CCCCC2)c1`, “inactive”.
The same measure, in the same setting: the value for `O=[N+]([O-])c1ccc(CNCCCCCCNCc2ccc([N+](=O)[O-])c3ccccc23)c2ccccc12` was “inactive”.
Consider `CN(C)Cc1ccc2cc(NC(=O)c3ccc(-c4ccc(Cl)cc4)cc3)ccc2n1`, for which the outcome was inactive.
The same measure, in the same setting: under `CCN(CC)C(=O)C1CCN(C(C(=O)N2CCN(CC(=O)N3CCCC3)CC2)c2cc3ccccc3o2)CC1` (configuration not stated) stands “inactive”; under `N#Cc1ccc(Sc2nnc(-c3ccccc3Cl)n2CC2CCCCC2)cc1[N+](=O)[O-]`, “inactive”; under `Oc1c(C(Nc2ccccn2)c2ccco2)cc(Cl)c2cccnc12` (configuration not stated), “inactive”.
